This is a sample that favours compounds with a hit; in the whole collection about 11% have one here.
Pf growth 48h – inhibits P. falciparum growth in the first generation, 48 h; 5.9% of 310,000 active; Potency, µM (highest dose often 28.7 µM), for the others: top-dose activity change, negative = inhibition, usual class: inhibitors; P. falciparum luciferase growth in erythrocytes, 48 h; AID 504832
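Luciferase-expressing parasites in RBCs, 2% Hct / 0.1% parasitemia final; RPMI 1640 + 0.5% Albumax; 37 C, 5% CO2, one generation; luminescence read-out, lower signal = inhibition.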
AMA1 RON2 block – AMA1-RON2 (P. falciparum) interaction inhibition; AlphaScreen AMA1-biotinylated RON2 peptide binding; Potency, µM (top dose mostly 58.2 µM), for the others: top-dose activity change, negative = inhibition, most hits filed as inhibitors; 0.2% of 360,000 active;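 further: 0% = vehicle wells and -100% = peptide control; nearly all actives have a fitted effect of over 45% in size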
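AMA1 (3D7) with his tag at 25 nM final met compounds first, then biotinylated RON2 peptide at 25 nM; detection used donor plus acceptor beads, 10 µg/mL apiece, read by AlphaScreen after 30 min at room temperature.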
Pf growth 96h – P. falciparum growth inhibition at 96 hours. P. falciparum luciferase reporter growth, 96 h. Potency, µM (top dose mostly 28.7 µM), for inactives: top-dose activity change, negative = inhibition, most hits filed as inhibitors. 6.9% of 320,000 active. AID 504834
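Plates of compound plus infected erythrocytes (2% hematocrit, 0.05% parasitemia final) incubate 96 hours, 37 C, 5% CO2. Detection reagent added; reduced luminescence from the parasites' luciferase reporter flags inhibition.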
HCV inh – HCV inhibition | Huh7.5.1 HCVcc-Cre infection, luciferase reporter, 44 h | 3.4% of 340,000 active | Potency, µM (top dose mostly 41.8 µM), for the others: top-dose activity change, negative = inhibition, usual class: inhibitors | AID 651820
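Infectious HCVcc-Cre (~0.5 moi) was added to cells just after compound, with cells seeded 4 h earlier at 1,000 per well. Luciferase activity after 44 h culture reported infection; substrate was incubated 15 min at room temperature before reading.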
Active calls of the source: *; ? = inconclusive; . = not tested or not shown; [ ] = remark or other dose. The call rests on the fitted dose curve; in most records, active means well fitted curve in the direction sought with a large enough effect; inconclusive means small, poorly fitted or top-dose-only effect, or another doubt; inactive means no such curve, though single readings can be large; an effect the other way counts as inactive or inconclusive. Unless noted, on the % scale 0 is the no-effect control and ±100 the full control effect; potency means the concentration at half of the fitted maximal effect.

SMILES	Pf growth 48h	AMA1 RON2 block	Pf growth 96h	HCV inh
Cc1ccccc1CN1CCN(C2CCC2)CC1CCO (centres undefined)	1%	-9%	15µM*	-8%
CN(C)c1ccc(/C=N/NC(=O)CN(c2cccc(Cl)c2)S(C)(=O)=O)cc1Br	13µM*	-5%	.	?
CCOC(=O)N1CCC(N2C(=O)c3ccccc3C2Nc2cc(C(=O)OC)cc(C(=O)OC)c2)CC1 (centres undefined)	.	1%	8.3µM*	4%
Cc1ccc2[nH]c3c(=O)n(CC(=O)N4CCN(C)CC4)ncc3c2c1	45%	-7%	7.4µM*	-6%
CC1(C(=O)Nc2ccccc2Br)CCN1C(=O)Cc1ccccc1Cl (centres undefined)	.	-6%	.	.
O=C(CSc1ccc(-c2cccnc2)nn1)Nc1ccc(F)cc1F	2%	-14%	?	-9%
Cc1ccc(C)c(Cn2nnc3c(=O)[nH]c(C4CCCN(C(=O)c5cccs5)C4)nc32)c1 (centres undefined)	?	15%	-1%	-25%
CCC(C)NC(=O)c1ccc(N2CC3CC(C2)c2cccc(=O)n2C3)c(NC(=O)c2ccc(Br)o2)c1 (centres undefined)	?	0%	9.3µM*	-11%
N#C/C(=N\Nc1ccc(S(=O)(=O)N2CCOCC2)cc1)C(N)=S	15µM*	94%	?	1%
COC(=O)c1ccc(N2C(=O)CC(N(C)CCc3ccc(OC)c(OC)c3)C2=O)cc1 (centres undefined)	-10%	1%	9%	-5%
COC(=O)[C@@]1(Cc2ccc(F)cc2)[C@H]2c3cc(C(=O)N(C)C)n(Cc4c(CO)[nH]cc(C)c4=O)c3C[C@H]2CN1C(=O)c1ccccc1	1.3µM*	-4%	1.9µM*	3%[8.37 µM]
Cc1ccc(S(=O)(=O)n2nc(OC(=O)c3ccccc3F)cc2N)cc1	10%	19%	12µM*	17%
O=C(Nc1sc2c(c1C(=O)NCc1cccnc1)CCCC2)c1ccco1	?	12%	?	7.9µM*
COc1cc(NS(=O)(=O)c2ccc(OC)c(C)c2C)c(OC)cc1Cl	?	0%	.	10µM*
COc1ccc(C(=O)N2CCCc3ccccc32)cc1	-11%	4%	0.26µM*	?
NC(=O)c1c(NC(=O)C2CCCO2)sc2c1CCCC2 (centres undefined)	139%	6%	155%	-3%
CNC(=S)N/N=C1\CC(c2ccccc2)Oc2ccccc21 (centres undefined)	10µM*	59%	6.6µM*	?
COCc1cc(C)n(CC(=O)NCc2ccccc2)c(=O)c1C#N	-7%	19%	9%	0%
COc1ccccc1N(C(C)=O)c1nc(C)cc(C)c1C#N	-19%	-4%	9.3µM*	9%
Cc1nc2ccccc2c(N)c1C(=O)/C=C/c1ccccc1	5.9µM*	-10%	?	11µM*
CCn1cc(Cl)c(C(=O)Nc2c(C)nn(Cc3c(F)c(F)c(F)c(F)c3F)c2C)n1	-12%	-2%	-7%	?
Cc1cc(C(=O)Nc2ccc(C)c(C)c2)n(-c2ccccc2)n1	-8%[0.00184 µM]	3%	3%	-1%
C=CCOc1c(Br)cc(/C=N/n2c(CC)n[nH]c2=S)cc1Br	10%	87%	?	3%
CCN(CC)C(=O)COc1coc(CN2CCN(c3ccccc3F)CC2)cc1=O	-7%	38%	9.3µM*	10%
Cc1cc(NC(=O)CCC(=O)N(c2ccccc2)C(C(=O)NC(C)(C)C)c2ccccc2Cl)no1 (centres undefined)	13µM*	-5%	-18%	16%
SMILES	Pf growth 48h	AMA1 RON2 block	Pf growth 96h	HCV inh
NCCS	4%	2%	9%	0.56µM*
Cc1ccc(-c2noc(CN(C(=O)C(c3ccccc3)c3ccccc3)C(C)C)n2)cc1	?	-11%	?	-29%
COc1ccc(F)cc1-c1cc(C(=O)Nc2cccnc2)[nH]n1	.	-1%	.	.
Cc1cc(=O)[nH]c(SCc2cccc3ccccc23)n1	-3%	-5%	3.7µM*	11%
O=C(Nc1ccc(Cl)c(Cl)c1)c1ccc(Cl)c(Cl)c1	77%	4%	92%	-18%
Cc1cc(C)nc(NC(=NCCc2c[nH]c3ccccc23)NC(=O)c2ccco2)n1	6.6µM*	8%	5.9µM*	?
NC(=O)c1nsc(C(=O)N(CCc2ccccc2)C(C(=O)NC2CCCC2)c2ccco2)c1N (centres undefined)	?	-3%	10µM*	-6%
Cc1cccc(C)c1NC(=O)C1C(c2ccc3c(c2)OCO3)=Nc2ccccc2N1C(=O)c1ccccn1 (centres undefined)	.	70%	.	.
CC1CCC(NC(=O)c2cc3ccccc3cc2O)CC1 (centres undefined)	?	-10%	?	?
COc1cccc(CNC(=O)CCC2CCCN(c3cc(C)nc(N4CCCC4)n3)C2)c1 (centres undefined)	?	-12%	12µM*	-16%
CCc1ccc(C2=NN(S(C)(=O)=O)C(c3cccs3)C2)cc1 (centres undefined)	.	13%	0.29µM*	-15%
CCn1c(C)[n+](CCOCC[n+]2c(C)n(CC)c3cc(Cl)c(Cl)cc32)c2cc(Cl)c(Cl)cc21	.	7%	10µM*	21%

Screens (PubChem BioAssay)
